Laboratory results published in the OligoGym collection.

target: ITPRIP; experiment: pooled miR-30 sensor sort-seq; sequence = guide strand; settings: shRNA
Further: reference of the scale not given here.

| Sequence | sensor-assay potency score (higher = more potent) |
| --- | --- |
| TTTTCAGTGAACTTTCTCCTGG | -0.029 |
| TAAGGCAGCATGAAACACCAAG | -0.493 |
| TTGAAGGGCATGAACTTCCCTG | 0.113 |
| TAGGAGGTGCAGTAGGGCCGTC | -0.656 |
| TTGATCTTCAGGGACCCCGGGC | -0.883 |
| TTGAGCATCTCATAGAAGGAGT | -0.45 |
| TTTAGTGTCGTCCTGAGGAAGT | -0.751 |
| TTGGTCTTGCCGCAGATGCAGC | -1.52 |
| TGAACGGAACTTGATCTTCAGG | -1.39 |
| TTCAAGTACAGACTGGATCTGG | 0.622 |
| TTAGAAGCAGCTTTGGTGCAGA | 0.222 |
| TTCTTCTGGAGCAAGCTCTTCT | -0.26 |

target: JAM3; experiment: as above; settings: shRNA

| Sequence | sensor-assay potency score (higher = more potent) |
| --- | --- |
| TTATTGTTGATGAAGTAGCCAC | -0.389 |
| TAGCAGAGGTATGTGCACGTGC | -0.388 |
| TTCATCTTGAATTTTCTTCCAC | 0.166 |
| TAGAGTAAGAAGAGTAGTGGTC | 0.457 |
| TTCACTTGCACAGTTAACTCGA | 0.721 |
| TTCTGAATGAGTGTCTAGCTCT | -0.216 |
| TAAAGGGCTGAGTCTCTCCGTG | -0.394 |
| TTGTTGATGAAGTAGCCACGTC | -0.698 |
| TTTCCTTGCGGTCATTTCGAGC | -1.23 |
| TTGATGAAGTAGCCACGTCTGT | -0.852 |
